For some assays here: Entries with a potency or affinity are not part of this list.
Key:
Set-up in all cases: scale not given: direction of the effect not stated beside the values
[1] = target: Protein translocase subunit SecA (Escherichia coli (strain K12)) (UniProt P10408); assay: Assay to Identify E. coli SecA ATPase Inhibitors; type: functional; details: 30 µM
[2] = target: T1, Ubiquitin-activating enzyme e1, putative (Leishmania donovani (strain BPK282A1)) (UniProt E9BSI1); assay: Leishmania donovani Ubiquitin Activating Enzyme (LdE1); type: functional; details: 30 µM
T1 sequence (whole entry): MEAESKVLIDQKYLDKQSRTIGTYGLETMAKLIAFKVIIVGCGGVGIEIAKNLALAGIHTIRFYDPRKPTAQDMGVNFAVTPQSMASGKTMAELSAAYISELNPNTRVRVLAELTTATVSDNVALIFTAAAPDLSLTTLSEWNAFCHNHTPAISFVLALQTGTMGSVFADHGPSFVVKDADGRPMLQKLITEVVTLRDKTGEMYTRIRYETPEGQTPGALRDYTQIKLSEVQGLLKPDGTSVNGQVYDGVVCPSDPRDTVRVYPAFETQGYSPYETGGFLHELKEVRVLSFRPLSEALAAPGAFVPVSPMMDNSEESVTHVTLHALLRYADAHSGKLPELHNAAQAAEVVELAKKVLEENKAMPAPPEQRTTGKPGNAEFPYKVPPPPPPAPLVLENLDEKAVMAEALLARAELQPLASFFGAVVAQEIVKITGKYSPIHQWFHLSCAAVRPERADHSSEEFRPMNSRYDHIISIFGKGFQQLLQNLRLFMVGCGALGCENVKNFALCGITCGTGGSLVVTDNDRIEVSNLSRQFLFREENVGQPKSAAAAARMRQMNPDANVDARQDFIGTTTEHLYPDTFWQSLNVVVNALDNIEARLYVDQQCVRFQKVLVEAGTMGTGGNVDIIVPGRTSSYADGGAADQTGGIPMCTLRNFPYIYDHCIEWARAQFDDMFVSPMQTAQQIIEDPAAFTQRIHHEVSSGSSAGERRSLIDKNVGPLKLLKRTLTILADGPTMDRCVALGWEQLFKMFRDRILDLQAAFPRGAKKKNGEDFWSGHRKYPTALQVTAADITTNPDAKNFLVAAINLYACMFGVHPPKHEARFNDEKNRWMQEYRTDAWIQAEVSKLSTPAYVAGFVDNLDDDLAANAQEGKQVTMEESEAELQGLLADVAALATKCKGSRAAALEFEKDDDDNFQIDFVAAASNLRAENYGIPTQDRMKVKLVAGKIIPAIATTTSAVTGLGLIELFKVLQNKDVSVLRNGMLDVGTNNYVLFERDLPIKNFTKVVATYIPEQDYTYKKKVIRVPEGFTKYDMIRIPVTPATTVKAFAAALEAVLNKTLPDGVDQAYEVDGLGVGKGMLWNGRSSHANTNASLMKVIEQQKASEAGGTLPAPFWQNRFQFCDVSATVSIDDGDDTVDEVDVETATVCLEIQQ

[3] = target: AMP-activated protein kinase, AMPK (Homo sapiens) (UniProt P54646+O43741+P54619+Q9UGJ0+Q9Y478+Q13131+Q9UGI9); assay: AMP-dependent Kinase enzyme assay. An in vitro enzyme assay that detects ADP turnover that is directly proportional to AMPK activity. This uses naive AMPK that is activated during the assay with MK-8722; type: functional; details: 30 µM
[4] = target: Sialic acid-binding Ig-like lectin 9 (Homo sapiens) (UniProt Q9Y336); assay: Hs-Siglec9 ALPHAscreen SOP 20170721; details: 10 µM
Sialic acid-binding Ig-like lectin 9 (Homo sapiens), sequence (Q9Y336 whole entry): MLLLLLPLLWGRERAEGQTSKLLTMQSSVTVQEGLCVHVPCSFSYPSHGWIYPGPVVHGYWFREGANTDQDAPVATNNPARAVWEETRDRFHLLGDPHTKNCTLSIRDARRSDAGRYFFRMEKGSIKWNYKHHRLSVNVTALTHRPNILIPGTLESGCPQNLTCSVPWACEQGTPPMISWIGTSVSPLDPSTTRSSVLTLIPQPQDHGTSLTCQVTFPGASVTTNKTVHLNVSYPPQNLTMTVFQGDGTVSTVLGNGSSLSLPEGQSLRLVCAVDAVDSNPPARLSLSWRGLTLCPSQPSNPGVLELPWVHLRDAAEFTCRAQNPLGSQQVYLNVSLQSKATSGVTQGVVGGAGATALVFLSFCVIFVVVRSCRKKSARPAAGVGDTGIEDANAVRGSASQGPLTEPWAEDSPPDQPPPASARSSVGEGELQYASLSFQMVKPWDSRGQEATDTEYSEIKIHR

[5] = system: Trypanosoma cruzi; assay: Trypanosoma cruzi phosphomannomutase and mannose-1-phosphate guanylyltransferase assay; type: functional; details: 10 µM
[6] = target: T2, Arginase-2, mitochondrial (Homo sapiens) (UniProt P78540); assay: in vitro enzyme assay to detect the production of urea directly proportional to the activity of Arginase II; type: functional; details: 33.3 µM; also: in the data most compounds retested in dose-response had high values
T2 sequence (whole entry): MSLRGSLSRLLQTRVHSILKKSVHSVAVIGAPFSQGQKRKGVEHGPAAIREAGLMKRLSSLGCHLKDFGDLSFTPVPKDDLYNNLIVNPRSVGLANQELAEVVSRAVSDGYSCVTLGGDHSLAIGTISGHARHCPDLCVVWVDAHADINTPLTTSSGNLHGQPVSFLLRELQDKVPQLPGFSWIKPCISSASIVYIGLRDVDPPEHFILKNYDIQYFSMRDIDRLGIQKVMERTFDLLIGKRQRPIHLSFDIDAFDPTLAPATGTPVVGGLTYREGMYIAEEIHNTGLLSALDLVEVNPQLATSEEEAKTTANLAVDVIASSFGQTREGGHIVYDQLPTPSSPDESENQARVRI

[7] = target: T3, Proteasome subunit beta (Trypanosoma cruzi) (UniProt O96673); assay: Trypanosoma cruzi proteasome chymotrypsin-like activity (TcProtChymo) assay.; also: in the data most compounds retested in dose-response had high values; type: functional; details: 9.37 µM
T3 sequence (whole entry): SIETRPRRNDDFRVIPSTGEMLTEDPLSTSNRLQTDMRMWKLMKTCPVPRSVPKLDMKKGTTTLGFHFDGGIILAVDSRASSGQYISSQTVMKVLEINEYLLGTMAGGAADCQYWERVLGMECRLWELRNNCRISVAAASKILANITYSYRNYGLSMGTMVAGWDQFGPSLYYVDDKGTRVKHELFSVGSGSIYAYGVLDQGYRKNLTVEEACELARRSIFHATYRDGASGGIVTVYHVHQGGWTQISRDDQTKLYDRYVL

[8] = species on record: Homo sapiens; assay: To identify inhibition of the IFN signalling (Jak-Stat) pathway via expression of an eGFP reporter gene under the control of an IFN-stimulated response element (ISRE) containing MxA promoter.; type: functional; details: 30 µM
[9] = target: T4, Tyrosyl-tRNA synthetase, putative (Trypanosoma cruzi (strain CL Brener)) (UniProt Q4DSP6); assay: Trypanosoma cruzi tyrosyl tRNA synthetase (TcYRS) _High Tyrosine SOP; type: functional; details: 30 µM; also: in the data most compounds retested in dose-response had high values
T4 sequence (whole entry): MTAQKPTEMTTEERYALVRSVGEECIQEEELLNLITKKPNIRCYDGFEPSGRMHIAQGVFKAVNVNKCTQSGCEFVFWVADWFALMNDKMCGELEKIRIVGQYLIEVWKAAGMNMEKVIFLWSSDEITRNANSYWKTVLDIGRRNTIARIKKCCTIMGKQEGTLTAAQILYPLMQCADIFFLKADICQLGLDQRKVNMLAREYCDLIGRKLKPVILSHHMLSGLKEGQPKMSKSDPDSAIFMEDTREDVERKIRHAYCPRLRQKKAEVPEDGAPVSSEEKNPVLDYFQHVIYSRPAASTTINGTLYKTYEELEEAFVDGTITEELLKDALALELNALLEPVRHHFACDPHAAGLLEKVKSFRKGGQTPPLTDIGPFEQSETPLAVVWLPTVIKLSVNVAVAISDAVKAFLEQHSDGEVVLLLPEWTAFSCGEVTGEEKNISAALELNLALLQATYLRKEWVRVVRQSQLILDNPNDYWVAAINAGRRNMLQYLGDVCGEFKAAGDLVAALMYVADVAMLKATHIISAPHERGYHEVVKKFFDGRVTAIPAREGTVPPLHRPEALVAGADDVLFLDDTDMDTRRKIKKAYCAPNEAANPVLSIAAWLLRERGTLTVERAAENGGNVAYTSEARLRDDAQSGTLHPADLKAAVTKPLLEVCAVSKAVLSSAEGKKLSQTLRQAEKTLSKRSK

[10] = target: T4, Tyrosyl-tRNA synthetase, putative (Trypanosoma cruzi (strain CL Brener)); assay: Trypanosoma cruzi tyrosyl tRNA synthetase (TcYRS) SOP; type: functional; details: 30 µM
[11] = target: Chromo domain-containing protein 1 (Saccharomyces cerevisiae (strain ATCC 204508 / S288c) (Baker's yeast)) (UniProt P32657); assay: ScCHD-1 Enzyme Inhibition Assay; type: functional; details: 30 µM; also: in the data most compounds retested in dose-response had high values
Chromo domain-containing protein 1 (Saccharomyces cerevisiae (strain ATCC 204508 / S288c) (Baker's yeast)), sequence (P32657 whole entry, the tested form may be a part): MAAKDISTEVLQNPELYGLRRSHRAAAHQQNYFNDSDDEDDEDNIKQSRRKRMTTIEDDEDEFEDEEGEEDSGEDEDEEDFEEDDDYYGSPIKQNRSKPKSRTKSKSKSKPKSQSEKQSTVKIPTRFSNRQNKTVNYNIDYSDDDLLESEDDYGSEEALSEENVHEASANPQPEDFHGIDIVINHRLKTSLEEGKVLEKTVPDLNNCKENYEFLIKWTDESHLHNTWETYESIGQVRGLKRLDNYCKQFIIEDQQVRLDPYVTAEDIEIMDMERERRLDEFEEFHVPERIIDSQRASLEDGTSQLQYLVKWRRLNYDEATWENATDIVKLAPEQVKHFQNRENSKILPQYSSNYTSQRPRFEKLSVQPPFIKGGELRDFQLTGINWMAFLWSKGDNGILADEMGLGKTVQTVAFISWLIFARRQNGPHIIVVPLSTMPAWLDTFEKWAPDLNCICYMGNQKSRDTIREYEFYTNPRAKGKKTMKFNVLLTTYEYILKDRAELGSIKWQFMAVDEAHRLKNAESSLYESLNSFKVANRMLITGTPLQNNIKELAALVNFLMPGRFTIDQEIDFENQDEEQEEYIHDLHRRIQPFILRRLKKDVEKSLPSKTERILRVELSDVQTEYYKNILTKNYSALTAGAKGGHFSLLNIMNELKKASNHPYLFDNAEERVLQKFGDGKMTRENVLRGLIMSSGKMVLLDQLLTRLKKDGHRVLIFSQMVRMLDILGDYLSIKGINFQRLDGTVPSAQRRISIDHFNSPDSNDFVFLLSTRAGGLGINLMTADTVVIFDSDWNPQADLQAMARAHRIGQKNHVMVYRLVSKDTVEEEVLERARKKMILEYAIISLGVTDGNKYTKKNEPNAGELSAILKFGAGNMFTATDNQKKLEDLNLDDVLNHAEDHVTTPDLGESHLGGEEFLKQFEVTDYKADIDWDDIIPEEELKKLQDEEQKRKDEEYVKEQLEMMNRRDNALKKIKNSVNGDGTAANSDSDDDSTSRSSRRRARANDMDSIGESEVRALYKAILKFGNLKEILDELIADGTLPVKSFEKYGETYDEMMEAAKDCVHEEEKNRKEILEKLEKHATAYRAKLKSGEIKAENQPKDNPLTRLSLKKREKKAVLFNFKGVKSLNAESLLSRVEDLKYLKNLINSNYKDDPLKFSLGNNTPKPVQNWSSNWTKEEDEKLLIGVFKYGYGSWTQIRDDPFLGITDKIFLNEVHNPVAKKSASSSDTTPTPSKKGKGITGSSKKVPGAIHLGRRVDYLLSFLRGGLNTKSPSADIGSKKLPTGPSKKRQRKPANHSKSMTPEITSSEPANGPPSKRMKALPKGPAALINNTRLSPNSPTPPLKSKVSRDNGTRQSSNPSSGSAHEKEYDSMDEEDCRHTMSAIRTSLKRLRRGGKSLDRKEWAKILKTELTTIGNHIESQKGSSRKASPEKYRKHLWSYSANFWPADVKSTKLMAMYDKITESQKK

Protein translocase subunit SecA (Escherichia coli (strain K12)), sequence (P10408 whole entry): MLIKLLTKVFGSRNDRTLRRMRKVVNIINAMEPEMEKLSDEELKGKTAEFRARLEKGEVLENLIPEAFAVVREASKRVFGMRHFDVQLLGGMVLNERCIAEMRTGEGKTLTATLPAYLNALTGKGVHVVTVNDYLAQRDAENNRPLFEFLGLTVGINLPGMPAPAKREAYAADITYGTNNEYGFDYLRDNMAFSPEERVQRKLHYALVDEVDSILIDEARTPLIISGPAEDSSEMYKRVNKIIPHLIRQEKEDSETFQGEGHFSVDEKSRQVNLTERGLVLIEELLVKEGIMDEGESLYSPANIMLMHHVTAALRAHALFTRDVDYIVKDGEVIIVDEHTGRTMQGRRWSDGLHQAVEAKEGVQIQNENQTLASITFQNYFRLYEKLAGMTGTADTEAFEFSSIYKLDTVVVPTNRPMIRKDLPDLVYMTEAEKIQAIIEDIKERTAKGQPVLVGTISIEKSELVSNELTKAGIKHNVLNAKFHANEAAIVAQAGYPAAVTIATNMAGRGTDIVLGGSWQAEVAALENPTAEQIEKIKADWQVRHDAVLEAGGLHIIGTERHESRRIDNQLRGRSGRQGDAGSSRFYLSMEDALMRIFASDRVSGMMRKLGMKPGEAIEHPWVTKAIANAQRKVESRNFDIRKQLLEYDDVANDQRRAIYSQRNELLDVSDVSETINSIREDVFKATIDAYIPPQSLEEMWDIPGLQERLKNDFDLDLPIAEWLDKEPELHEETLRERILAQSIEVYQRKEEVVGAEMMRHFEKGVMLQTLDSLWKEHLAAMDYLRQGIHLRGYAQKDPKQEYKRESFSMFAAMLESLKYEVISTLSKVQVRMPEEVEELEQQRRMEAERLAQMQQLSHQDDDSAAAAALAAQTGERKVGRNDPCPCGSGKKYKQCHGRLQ

SMILES	Percent Effect [1] [%]	Percent Effect [2] [%]	Percent Effect [3] [%]	Percent Effect [4] [%]	Percent Effect [5] [%]	Percent Effect [6] [%]	Percent Effect [7] [%]	Percent Effect [8] [%]	Percent Effect [9] [%]	Percent Effect [10] [%]	Percent Effect [11] [%]
O=C(NCCCNC(=O)c1cccc(O)c1)Nc1ccc(F)cc1F	-7.43	18.4	7.05	-5.18	2.24	-3.55	12.9	3.94	2.13	15.6	-5.87
Cc1ccc(C(=O)O)cc1S(=O)(=O)Nc1nn(-c2ccccc2)cc1C	-5.95	2.74	9.77	0.854	-5.09	0.455	17.6	17.3	-10.8	-17.5	-5.76
O=C(COc1coc(CN2CCCCCC2)cc1=O)c1ccccc1	-5.87	-7.89	-1.88	-6.78	-3.6	-1.18	9.49	-1.04	3.19	0	72.3
O=C(NCc1cnc2n1CCN(c1ncc(F)cn1)CC2)C1CCC1	-3.67	0	0.174	23.6	2.83	1.24	-0.772	-4.55	4.3	3.7	0.0919
CC(NC(=O)NCCCN(C)S(C)(=O)=O)c1ccncc1 (configuration not stated)	-0.684	8.86	5.26	-2.69	-2.77	5.38	10.8	1.71	12.5	20.2	-14.2
COc1ccc2c(c1)C1(CCN(Cc3ccoc3)CC1)N(C)CC2	-1.9	5.2	2.57	3.45	-0.0986	-7.1	20	-0.746	-1.06	8.97	-9.11
Cc1csc(N2CCN(C(=O)Cc3ccc(C)s3)CC2)n1	-4.68	10.8	-9.36	4.82	-6.89	-5.61	25.2	15.8	12.3	11.1	1.36
COCC1Cn2nnc(-c3cnn(C)c3)c2CN1Cc1ccc(C)s1 (configuration not stated)	-0.562	10.8	12	-1.82	1.37	18.3	-0.0845	48.1	6.93	6.1	-4.26
Cn1nccc1CNC(=O)Nc1cc(C(F)(F)F)c[nH]c1=O	-2.37	7.89	-1.77	11.9	2.44	8.43	4.51	0.842	6.37	12.2	-9.48
COC(=O)c1ccc(C2CC(=O)Oc3cc(C)[nH]c(=O)c32)cc1 (configuration not stated)	-1.55	6.67	-1.14	0.386	4.71	-2.99	7.58	-1.51	6.35	5.13	-3.36
O=C(c1ccc(C2CCCO2)s1)N1CCN(c2ccccc2F)CC1 (configuration not stated)	-2.34	16.2	-2.01	21.1	3.67	30	14.1	-6.24	5.82	14.6	-4.16
CN(Cc1ccccc1O)C(=O)NC1CCCN(c2ncccn2)C1 (configuration not stated)	-1.53	15.8	0.343	-3.02	-7.89	-1.53	6.01	26.3	2.45	7.32	-8.65
CC(CN1CCN(C)CC1)NC(=O)c1cc(Cl)c2c(c1)OCO2 (configuration not stated)	-11.8	1.39	140	-0.639	0.68	1.77	8.42	-2.86	6.32	10.3	-2.31
NC(=O)C1CCN(c2nc3nccc(-c4ccccc4)c3c(=O)[nH]2)CC1	-4.01	2.74	-6.46	3.02	6.75	-7.19	14.8	5.49	1.04	6.17	-5.09
CNc1cc2c(nn1)CCN(C(=O)c1ccc(-n3nccc3C)cc1)C2	-3.9	7.79	-0.653	-3.32	6.56	-1.9	11.4	14.4	6.67	9.41	-16.2
Cc1nnc(Nc2cccc(C3CCN(CCO)CC3)n2)s1	-1.13	13.3	4.79	-2.96	1.38	1.63	4.85	11.5	6.38	14.1	-3.37
CC(C)n1ccnc1C1CCCN(c2ccnc3ccccc23)C1 (configuration not stated)	-5.45	2.67	3.66	2	-0.487	-1.04	1.57	53.9	7.1	6.17	-6.66
CCCc1nc(C(C)(C)NC(=O)C2CC(=O)N(CC3CC3)C2)no1 (configuration not stated)	-3.09	10.8	-4.68	-4.84	-6.78	2.4	-5.75	14.8	2.97	11	5.6
Cc1cccc(CNCc2c(C(C)C)nn(C)c2N2CCOCC2)n1	-1.17	5.48	-18.3	-6.47	-1.57	-8.64	5.68	-8.24	2.15	5	-2.13
CSCCCN1CC[C@@H](NC(=O)c2cnccn2)[C@H](O)C1	-3.48	5.41	-0.599	6.12	3.09	-1.43	11.6	5.1	8.99	19.5	1.39
O=C(C1CCOC1)N1C[C@H]2CN(Cc3nccs3)C[C@H]2C1 (some centres not stated)	-7.06	5.41	2.27	-7.15	-3.81	-6.69	15.7	-4.44	0	2.56	-2.08
Cc1ccc(C(=O)NCCCNS(C)(=O)=O)c(=O)[nH]1	-3.74	16.2	-2.72	4.72	2.54	5	22.4	-1.74	10.9	18.3	-7.91

From ChEMBL document CHEMBL3988442, “University of Dundee, Small-Polar-MMV Screening Library” (2021)
